Screening data as filed in PubChem.
HIF-2a block = HIF-2a reporter inhibitors, primary screen, luminescence, 786-0 RCC cells; AID 624352, 2012; 786-0 RCC cells HIF-2a reporter, luciferase luminescence, overnight; actives 0.72% (n = 360,000); inhibition, % at 18.8 µM;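 active = inhibition of the luminescence signal of 40% or more relative to plate controls, in a single-dose primary screen at 18.75 µM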
Peg3 prom inh = Peg3 promoter-driven luciferase inhibitors, primary screen, cell-based, HeLa, luciferase luminescence; HeLa PEG-Prom luciferase reporter, overnight; inhibition, % at 20 µM; actives 1.7% (n = 360,000);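 active = inhibition of at least 50% at 20 µM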
TROY signal inh = inhibitors of TROY-driven NF-kB signaling, primary screen, Q293 LMP1-TROYcd cells, NF-kB luciferase, uHTS; AID 1347056, 2019; Q293 LMP1-TROYcd NF-kB luciferase reporter, 4 h; actives 0.98% (n = 360,000); inhibition, % at 10 µM;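 active = compounds whose plate-normalised and pattern-corrected inhibition of the luciferase reporter signal at the single screening dose is 50% or more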
MITF TRPM1 inh = inhibitors of MITF-dependent TRPM1 promoter reporter, primary screen, cell-based, SK-MEL-5, single point, luciferase | SK-MEL-5 TRPM1 promoter luciferase, 24 h | inhibition, % at 12.5 µM | actives 0.83% (n = 330,000);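 active = mean inhibition across replicates of 60% or more, whatever share of single replicates reaches that level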
LMP1 NFkB inh = EBV LMP1-driven NF-kappaB luciferase reporter inhibitors, primary screen, cell-based, luminescence, single point; inhibition, % at 12.5 µM; actives 0.69% (n = 350,000); LMP1-induced NF-kappaB luciferase reporter cells; in the data active = inhibition above about 41%
TWEAK-Fn14 inh = inhibitors of TWEAK-Fn14 signaling, primary screen, luciferase reporter cells, uHTS; TWEAK-stimulated Fn14 reporter cells, luciferase luminescence, 8 h; inhibition, % at 10 µM; actives 2% (n = 360,000); AID 1159606, 2016; in the data active = inhibition above about 50%
Of the large screens only hits and unclear results are named; the others gave an inactive call. Shown are actives, neighbours in structure and some others; about 4% of the full set was active somewhere.

O=C(Nc1nc2ccccc2s1)c1cccc(S(=O)(=O)N2CCc3ccccc32)c1	TWEAK-Fn14 inh 69.9
COc1ccccc1NS(=O)(=O)c1cc(-c2cnc(C3CC3)o2)ccc1C	Peg3 prom inh 52.4
CCN1CCN(Cc2ccc(NC(=O)c3ccc(C)c(NC(=O)c4nccnc4N)c3)cc2C(F)(F)F)CC1	Peg3 prom inh 80.5, LMP1 NFkB inh 57.3
CC12CCC(=O)C=C1CCC1C2C(=O)CC2(C)C1CC[C@]2(O)C(=O)CO (stereo not given in full)	TWEAK-Fn14 inh 78
CCCCNS(=O)(=O)c1ccc2nc(SCC(N)=O)[nH]c2c1	none
CCOC(=O)c1ccc(N2C=C(C(=O)OC)C(c3cccc(O)c3)C(C(=O)OC)=C2)cc1	none
CCn1c(CNC(=O)c2cccc(C)c2)nnc1SCC(=O)N1CCOCC1	none
CCn1c(=N)c(C(=O)NC)cc2c(=O)n3cccc(C)c3nc21	none
COc1ccc(-c2cc(NC=O)c3ncc(-c4cccc(C(=O)N(C)C)c4)n3c2)cn1	none (no result: MITF TRPM1 inh, LMP1 NFkB inh)
O=C(CCl)Nc1ccc(N=Nc2ccccc2)cc1	Peg3 prom inh 107
COc1ccc(/C=N/NC(=O)c2ccc(NS(=O)(=O)c3cccs3)cc2)cc1	Peg3 prom inh 104.3
CCN(CC)S(=O)(=O)c1cccc(C(=O)N/N=C/c2ccc([N+](=O)[O-])o2)c1	MITF TRPM1 inh 84.7
CCOCCCNC(=O)c1cc2c(-c3ccc(Cl)cc3)nn(C)c2s1	none
CCOc1ccc(NC(=O)CCNC(=O)C2CCN(S(=O)(=O)c3ccccc3)CC2)cc1	none
Cc1ccc(S(=O)(=O)N2CCN(CC(=O)N/N=C\c3ccc(Cl)c([N+](=O)[O-])c3)CC2)cc1	Peg3 prom inh 69
COc1ccc(C(C[N+](=O)[O-])c2c(-c3ccccc3)cc3ccccn23)cc1 (stereo not given)	none
CSc1ccc(CN(C)C(=O)CNC(=O)c2ccc3c(c2)OCO3)cc1	none
COc1ccc2[nH]c3c(c2c1)CCn1c-3nc2ccccc2c1=O	TWEAK-Fn14 inh 51
CNCCCOc1ccc(Cl)cc1C(C)(C)C	Peg3 prom inh 68
COc1cc(C(=O)NCC(c2cccs2)N2CCOCC2)cc(Br)c1OCc1ccccc1 (stereo not given)	none
O=C1C=CC(=O)N1c1ccc(O)cc1	Peg3 prom inh 110
COc1cc(NC(=O)Cc2cccs2)ccc1-n1cnnn1	TWEAK-Fn14 inh 91.1 (no result: TROY signal inh)
COc1cc(C)c(C(=O)CC(=O)c2c(C)cc(OC)cc2C)c(C)c1	Peg3 prom inh 50.3 (no result: MITF TRPM1 inh, LMP1 NFkB inh)
Cc1snc(S(=O)(=O)/C(C#N)=N/Nc2ccc(C(F)(F)F)cc2)c1C#N	TROY signal inh 52
Cc1cccc(Cn2cnc3c(nnn3Cc3ccc(Cl)cc3)c2=O)c1	none
CCc1cc(-c2[nH]ncc2-c2ccc3c(c2)OCO3)c(O)cc1O	Peg3 prom inh 69, TROY signal inh 68, TWEAK-Fn14 inh 92
N#Cc1ccccc1/C=N/Nc1nc(-c2ccccc2)c2cc(Br)ccc2n1	none
CCOC(=O)c1ccc(Nc2cc(C)nc(-c3ccccc3)n2)cc1	TROY signal inh 71
C[C@@H](NC(=O)[C@@H]1CCCN1C(=O)OC(C)(C)C)c1ccccc1	none (no result: Peg3 prom inh, MITF TRPM1 inh, LMP1 NFkB inh)
Fc1cccc(-c2nnn3c2nc(Cl)c2ccccc23)c1	Peg3 prom inh 106.7
CC1CCN(CCn2c(=S)[nH]c3cc4c(cc3c2=O)OCO4)CC1	none
CCOc1ccc(S(=O)(=O)NC(C)(C)C)cc1-c1nc2c(C(C)(C)C)nn(C)c2c(=O)[nH]1	Peg3 prom inh 52.5
Cc1cc(N/N=C/c2ccc(O)cc2)c2cccc(C)c2n1	Peg3 prom inh 110
CNc1ccc(-c2ccccc2CO)cn1	none (no result: MITF TRPM1 inh, LMP1 NFkB inh)
Cc1sc(NC(=O)c2cccc([N+](=O)[O-])c2)c(C(N)=O)c1-c1ccc(C(C)(C)C)cc1	TROY signal inh 69, TWEAK-Fn14 inh 64
CCCCN1/C(=C/c2cccc[n+]2C)Sc2cc(NC(C)=O)ccc21	none
CC(=O)Oc1ccccc1/C=C/c1nc2ccccc2c(=O)o1	LMP1 NFkB inh 44.7, TWEAK-Fn14 inh 62.0
COC(=O)c1ccc(-c2nn(C)c(=O)c3ccccc23)cc1	none
O=C(CNC(=S)N(Cc1ccccc1)Cc1ccccc1F)NCc1ccc(Cl)cc1	Peg3 prom inh 52.1
O=C(N/N=C\c1ccc([N+](=O)[O-])o1)C1COc2ccccc2O1 (stereo not given)	MITF TRPM1 inh 74.8
Cn1nnnc1SCc1nc2scc(-c3ccccc3)c2c(=O)[nH]1	none
O=C(Nc1nc(-c2cc(F)ccc2F)cs1)c1ccccn1	none
Cc1ccc(NC(=O)c2ccc(COc3ccccc3[N+](=O)[O-])o2)nc1	none
CC(=O)c1ccc(NS(=O)(=O)c2ccc(C)cc2)cc1	none
COc1ccc(NC(=O)CCNS(=O)(=O)c2cccc3nonc23)c(OC)c1	none
COc1ccc(/C=N/Nc2nc3ccccc3o2)cc1O	TWEAK-Fn14 inh 72.0
C(=N\Nc1nncc2ccccc12)/c1ccccn1	TWEAK-Fn14 inh 74.0
CC(CN1CCN(CC(C)C(=O)c2ccccc2)CC1)C(=O)c1ccccc1 (stereo not given)	none
COC(=O)c1ccc2nc(-c3ccc4c(c3)OCO4)cn2c1	LMP1 NFkB inh 48, TWEAK-Fn14 inh 89
NC(=O)CSc1nc2cc(S(=O)(=O)N3CCOCC3)ccc2o1	none
CCCC(=O)OCCNc1cc(SCCC(=O)OC)c2nonc2c1[N+](=O)[O-]	none
Cc1cnc(C(=O)OCC(=O)N2CC(C)CC(C)C2)cn1 (stereo not given)	none
COc1cccc(C(=O)NCCC2=CCCCC2)c1	TWEAK-Fn14 inh 51.0
COc1ccccc1NC(=O)COC(=O)c1ccc(N2CCCC2=O)cc1	none
COc1ccc(C2CC(c3ccc4ccccc4c3)=NN2C(=O)COC(=O)C2CCC(=O)N2)cc1 (stereo not given)	none
C[C@]1(O)CC(=O)C=C[C@H]1Nc1ccccc1	none
CC(=O)[C@H]1[C@H](CCc2ccccc2)NC(=O)N(Cc2ccccc2)[C@@H]1C	none
Cc1ccc(-n2cc(C(=O)c3ccccc3O)cn2)cc1	LMP1 NFkB inh 78.3, TWEAK-Fn14 inh 83.0
Cc1cc(N2CCOCC2)c2c(N)c(Br)cc(C)c2n1	LMP1 NFkB inh 62.6
O=C(Cc1ccc(-n2c(=O)c3sccc3n(CC(=O)Nc3ccccc3)c2=O)cc1)NCc1ccco1	none
Cc1cc2ccccn2c1C(=O)c1ccc(N/N=C/c2ccc(C(=O)O)cc2)c([N+](=O)[O-])c1	none
O=C(N/N=C/c1ccc([N+](=O)[O-])o1)C1CCCC1	none
